Experimental data taken from PubChem BioAssay (Tox21).
Inconclusive results are not listed. Unmarked numbers belong to inactive results. Active and inactive are the calls of the source. Calls come from the whole dose curve; as a rule, active = well fitted cell-killing curve with a large enough effect in the repeat runs; inconclusive = weak or mixed curves, or effect the other way; inactive = flat fitted curve, though single readings scatter.

Experiment: cAMP Responsive Elements (CRE) small molecule agonists, cell-based qHTS assay: qHTS cell viability counter screen (AID 2060914); note: nearly all actives have a fitted effect of over 50% in size
Settings: CRE-bla HEK293T viability, CellTiter-Glo luminescence, 5 h; series mostly up to 92.4 µM; activity change, negative = cytotoxicity: at the top concentration
In short: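 CRE-bla HEK293T cells in 10% dialyzed FBS medium were exposed to compounds for 3 h at 37C after 18 h plating. CellTiter-Glo was then added in the same wells, and luminescence was read after 30 min at room temperature.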
% is set by controls: 0 for no effect and ±100 for the full control effect; potency is the fitted concentration of half-maximal effect.

Structure (SMILES)	activity change, negative = cytotoxicity	Potency
CCOC(=O)c1ccc(OC(=O)CCCCCN=C(N)N)cc1	-0.626% [at 42.5 µM]	–
CN1CCN(CCCN2c3ccccc3Sc3ccc(C(F)(F)F)cc32)CC1	-21.5% [at 42.5 µM]	–
C[Si]1(C)O[Si](C)(C)O[Si](C)(C)O[Si](C)(C)O[Si](C)(C)O1	-0.0261%	–
CC1CCc2c(N3CCC(O)CC3)c(F)cc3c(=O)c(C(=O)O)cn1c23 (stereo unspecified)	-2.04% [at 42.5 µM]	–
CC(C)NCCCC1(C(N)=O)c2ccccc2-c2ccccc21	11.1% [at 42.5 µM]	–
CCC(=O)O[C@]1(C(=O)COC)[C@@H](C)C[C@H]2[C@@H]3CCC4=CC(=O)C=C[C@]4(C)C3(F)[C@@H](O)C[C@@]21C (stereo partly specified)	6.98% [at 42.5 µM]	–
CCCCS	-1.6%	–
Cc1c2ccccc2c(C)c2c1ccc1ccccc12	–	inactive
CC(=O)CC/C=C(\C)CCC=C(C)C	–	inactive
Cc1c(O)cccc1C(=O)N[C@@H](CSc1ccccc1)[C@H](O)CN1C[C@H]2CCCC[C@H]2C[C@H]1C(=O)NC(C)(C)C	-5.39% [at 42.5 µM]	–
CCCCCCCCCCCSCC(=O)O	-0.822%	–
C/C(C=O)=C\c1ccccc1	-7.37%	–
O=C(Nc1ncc([N+](=O)[O-])s1)c1cccs1	–	11.9 µM (active)
Clc1cccc(Cl)n1	-2.76%	–
C1=C\CC/C=C\CC/C=C\CC/1	12.6%	–
CCN(CC)CC	-1.77%	–
